DT40 TDP1 CPT: growth inhibition of DT40 Tdp1-/-;hTDP1 cells with camptothecin (screen for TDP1 inhibitors). Potency, µM (titrated, usually from 46.2 µM), for inactives: top-dose activity change, negative = growth inhibition, most hits filed as inhibitors. 420,000 tested, 12% active. chicken DT40 Tdp1-/-;hTDP1 cells + 20 nM CPT, ATP luminescence, 48 h; further: on the % scale 0 is the no-effect control and ±100 the full control effect; nearly all actives have a fitted effect of over 55% in size
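Cell growth measured by CellTiter-Glo luminescence after a minimum 48 h, 37 C compound exposure with 20 nM CPT in Tdp1-knockout DT40 cells stably expressing hTDP1, seeded 400/well; qHTS titration format.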
DT40 TDP1 no CPT: qHTS for Inhibitors of human tyrosyl-DNA phosphodiesterase 1 (TDP1): qHTS in cells in absence of CPT | Potency, µM (highest dose often 46.2 µM), for inactives: top-dose activity change, negative = growth inhibition, most hits filed as inhibitors | DT40 Tdp1-/- hTDP1 cells, no CPT, ATP luminescence, 48 h | 420,000 tested, 15% active; further: on the % scale 0 is the no-effect control and ±100 the full control effect; nearly all actives have a fitted effect of over 55% in size
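Seeded 400 DT40-hTDP1 cells/well (vehicle DMSO, no 20 nM CPT); pinned compounds; ≥48 hr at 37 °C; CellTiter-Glo luminescence as viability measure.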
TGFb inhibitor: blocks TGF-b signaling; HepG2 CAGA-GFP TGF-b/SMAD3 reporter, GFP fluorescence, 18 h; TGF-beta stimulated, 500 pg/mL final; Potency, µM (titrated, usually from 46.1 µM), without a hit: top-dose activity, negative = inhibition, hits mostly inhibitors; 410,000 tested, 1.2% active; AID 588855; further: on the % scale 0 is the no-effect control and ±100 the full control effect; nearly all actives have a fitted effect of over 65% in size
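Cell-based qHTS in HEPG2 carrying a CAGA-GFP Smad reporter; compounds added before 500 pg/mL final TGF-beta, 18 h incubation at 37 degrees C, GFP fluorescence quantified per cell by imaging cytometry.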
HepG2 viability: kills HepG2 cells in TGF-b inhibitor counter-screen; HepG2 CAGA-GFP viability, ATP luminescence, 18 h; Potency, µM (doses to about 46.1 µM), for inactives: at the top dose activity change, negative = cytotoxicity, hits mostly cytotoxic; 410,000 tested, 0.76% active; AID 588856
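HepG2 CAGA-GFP cells (1000/well, DMEM with 1% FBS) received compound, then TGF-beta at 500 pg/mL final, and were incubated 18 hours at 37 degrees C. Viability was read by CellTiter-Glo luminescence. Media-only wells were set as complete cell-killing and DMSO as no toxicity.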
ATXN viability: viability counter-screen for ATXN expression inhibitors. AID 651635. S2 cells (HEK-293 line with an ATXN2-luciferase reporter) viability, CellTiter-Fluor protease fluorescence, 24 h. 400,000 tested, 0.49% active. Potency, µM (top dose mostly 56.7 µM), actives largely listed as cytotoxic; further: nearly all actives have a fitted effect of over 40% in size
ATXN2 expr inh: inhibitors of ATXN2 expression | HEK-293 ATXN2-luciferase reporter, luminescence, 24 h | Potency, µM (titrated, usually from 57 µM), for the others: at the highest dose activity change, negative = inhibition, most hits filed as inhibitors | 360,000 tested, 0.72% active; further: on the % scale 0 is the no-effect control and ±100 the full control effect; nearly all actives have a fitted effect of over 55% in size
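qHTS (up to 57 uM final) was run with 24 h compound exposure of reporter cells at 37 °C. Each well was multiplexed: SteadyGlo luminescence measured ATXN2-luciferase expression after a fluorogenic Gly-Phe-AFC viability readout (25 uM final).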
Numbers without * were called inactive; i = inactive; ? = inconclusive; · = not tested or not shown; [ ] = another dose, or the depositor's remark. Compounds with a hit are over-represented: about 17% of the library has one in this group of screens. The call rests on the fitted dose curve; in most records, active means well fitted curve in the direction sought with a large enough effect; inconclusive means small, poorly fitted or top-dose-only effect, or another doubt; inactive means no such curve, though single readings can be large; an effect the other way counts as inactive or inconclusive. Potency means the concentration at half of the fitted maximal effect.

SMILES	DT40 TDP1 CPT	DT40 TDP1 no CPT	TGFb inhibitor	HepG2 viability	ATXN viability	ATXN2 expr inh
CN(C)C(=O)c1ccc(NC(=O)COC(=O)C2CCN(S(=O)(=O)c3ccc4c(c3)OCCO4)CC2)cc1	-4%	4%	0%	6%	i	7%
CN1CCC(N(C)CC(=O)Nc2cccc(Oc3ccccc3)c2)CC1	-20%	-13%	?	-12%	i	-1%
CS(=O)(=O)c1ccc2sc(NC(=O)c3cc4ccccc4o3)nc2c1	?	23µM*	-17%	-10%	i	42%
CC1CCc2cc(F)ccc2N1C(=O)c1ccc2c(c1)OCO2 (centres undefined)	?	15µM*	2%	-32%	i	-10%
Cc1cccc(N2CCN(C(=O)C3CCN(c4ncnc5c4nc4n5CCCCC4)CC3)CC2C)c1 (centres undefined)	6.5µM*	4.6µM*	?	-11%	?	?
O=C(CN(C(=O)c1csnn1)c1ccccc1C(F)(F)F)NC1CCCCC1	6%	-17%	8%	-3%	i	-11%
CCOC(=O)c1c(NC(=O)CN2CCN(C(=O)c3ccco3)CC2)sc(C)c1C	?	15µM*	-6%	-22%	?	-11%
COc1ccccc1CNC(=O)CCn1c(=O)c2ccccc2n(CC(=O)Nc2ccc(C)cc2C)c1=O	1%	-7%	-4%	-5%	i	-3%
CCc1nc2ccc(C(=O)N3CCN(C(C)=O)CC3)cn2c1N(CC)C(C)=O	8%	-10%	0%	8%	i	3%
Cc1ccc(N(Cc2cccs2)C(=O)COc2cccc(C)c2)cc1	?	23µM*	?	-44%	?	?
N/C(=N\OCC(=O)Nc1ccc(F)c(Cl)c1)c1ccccc1	23µM*	?	-20%	-32%	i	-5%
CCOC(=O)CCN(c1ccccc1)S(=O)(=O)c1ccc2[nH]c(=O)ccc2c1	-24%	-20%	11%	-21%	i	8%
CCOc1cc(C)nc(NCc2ccccc2)n1	23µM*	21µM*	?	-56%	i	-6%
O=C(CSCc1ccc(Cl)cc1)N/N=C/c1ccccc1	-21%	-19%	-10%	-9%	i	-1%
OC(CNCc1ccccc1F)(c1ccc(F)cc1)c1ccc(F)cc1	-20%	?	0%	7%	i	-11%[11.3 µM]
CCOC(=O)Cn1c(=N)n(CCOc2cccc(C)c2)c2ccccc21	?	-22%	-16%	-20%	i	-4%
COc1ccccc1C(=O)Nc1ccc(NC(=O)c2cccs2)cc1	?	?	?	-23%	i	-8%
Cn1c(=O)n(C)c2cc([N+](=O)[O-])c(N3CCN(C(=O)c4ccccc4Cl)CC3)cc21	21µM*	16µM*	-8%	-24%	i	-29%
C[C@H](CO)N1C[C@H](C)[C@@H](CN(C)Cc2ccc3c(c2)OCO3)Oc2c(NC(=O)C3CCCCC3)cccc2C1=O	21µM*	23µM*	?	-2%	?	-22%
Oc1ccc(N2CCN(Cc3cc4c(cc3Br)OCCO4)CC2)cc1	?	23µM*	-13%	-12%	i	?
O=C(C(Br)=Cc1ccccc1)c1ccccc1	0.73µM*	1.3µM*	10µM*	-96%	?	20µM*
CC(C)=CCc1c(O)cc(O)c2c1OC(c1ccc(O)cc1)CC2=O (centres undefined)	?	?	-5%	-24%	i	-5%
CCOC(=O)/C=C/C(=O)Nc1ccc(S(=O)(=O)N2CCc3ccccc32)cc1	23µM*	15µM*	-26%	-11%	i	?
CC1=C(C#N)C(C(F)(F)F)(C(F)(F)F)N=C(c2ccco2)N1	?	16µM*	-4%	-30%	i	0%
CCOC(=O)c1c(C)oc2nc(C)nc(NCc3ccc(F)cc3)c12	?	16µM*	-11%	-14%	i	7%
SMILES	DT40 TDP1 CPT	DT40 TDP1 no CPT	TGFb inhibitor	HepG2 viability	ATXN viability	ATXN2 expr inh
COc1cc(OCc2ccccc2)c(OC)c(OCc2ccccc2)c1	21µM*	?	-4%	-17%	i	6%
Cc1oc2ncnc(N3CCOCC3)c2c1C(=O)NCc1ccccc1	-7%	-13%	6%	7%	·	·
Cc1cccc(C(=O)NNC(=O)c2ccc(Cl)cc2)c1O	?	21µM*	18%	-21%	i	-17%
Cc1ccc(C(=O)Nc2ccc(S(=O)(=O)N3CCOCC3)cc2)cc1	-5%	-38%	0%	1%	i	-9%
O=C(Nc1ccc2ccccc2c1)c1ccc(Cl)cc1	-9%	-4%	-2%	-2%	?	·
O=C(N/N=C(\c1ccccc1)c1ccccn1)c1ccccc1Cl	?	?	?	-48%	?	22µM*
O=C(C1CCCN(c2ncccn2)C1)N1CCc2ccccc21 (centres undefined)	?	?	-4%	-13%	i	-18%
CCCN1C(=O)C(O)(C2CC(=O)CC(C)(C)O2)c2ccccc21 (centres undefined)	5.8µM*	5.8µM*	7%	-15%	i	-9%
COc1ccccc1Nc1nc(-c2sc(NC(=O)CC(C)C)nc2C)cs1	?	?	-13%	-14%	i	3%
COC(=O)C[C@@H]1CC[C@H](NC(=O)Nc2ccc(OC)cc2)[C@@H](CO)O1	2%	8%	·	·	·	·
CN(C)S(=O)(=O)N1CCC(Oc2cccc(C(=O)NCCC3=CCCCC3)c2)CC1	16µM*	?	?	-27%	?	?
C[C@@H]1[C@H](c2ccccc2)OCCS(=O)(=O)N1Cc1ccccc1	-7%	-7%	1%	18%	·	·
CCn1c(SCC(N)=O)nc2sc3c(c2c1=O)CCN(C)C3	23µM*	13µM*	6%	3%	i	2%
COc1ccc(CCNc2oc(COc3ccccc3Cl)nc2C#N)cc1OC	?	?	?	-24%	?	?
C[C@@H]1CN([C@H](C)CO)S(=O)(=O)c2ccc(C#CCN(C)C)cc2O[C@@H]1CN(C)Cc1ccccc1F	?	?	1%	-27%	i	-10%
S=C(NCCc1ccccc1)Nc1ccc(Br)cc1	?	23µM*	?	-37%	i	70%
COc1ccccc1N1CCN(S(=O)(=O)CCNC(=O)COc2ccc(C(C)C)cc2)CC1	?	16µM*	?	-35%	·	·

Screens from PubChem BioAssay.
